# Reference: publication PMC11066047
# Tests used:
# [1] = biological target: Heat shock protein homolog SSE1 (UniProt P32589); test: cross-link between two proteins; cross-linking mass spectrometry
# [2] = biological target: Heat shock protein homolog SSE2 (UniProt P32590); test: as above
# [3] = biological target: Isocitrate dehydrogenase [NAD] subunit 1, mitochondrial (UniProt P28834); test: as above
# [4] = biological target: Large ribosomal subunit protein eL30 (UniProt P14120); test: as above
# [5] = biological target: Small ribosomal subunit protein eS7A (UniProt P26786); test: cross-link between two proteins
# [6] = biological target: Large ribosomal subunit protein eL31A (UniProt P0C2H8); test: cross-link between two proteins; cross-linking mass spectrometry
# [7] = biological target: Large ribosomal subunit protein eL32 (UniProt P38061); test: as above
# [8] = biological target: Ribosome biogenesis protein ALB1 (UniProt P47019); test: as above
# Zuotin = Zuotin (UniProt P32527); test: as above
# [9] = biological target: Large ribosomal subunit protein eL38 (UniProt P49167); test: as above
# [10] = biological target: Large ribosomal subunit protein eL6A (UniProt Q02326); test: as above
# [11] = biological target: Large ribosomal subunit protein eL8B (UniProt P29453); test: as above
# Large ribosomal subunit protein eL8B, sequence (P29453 whole entry): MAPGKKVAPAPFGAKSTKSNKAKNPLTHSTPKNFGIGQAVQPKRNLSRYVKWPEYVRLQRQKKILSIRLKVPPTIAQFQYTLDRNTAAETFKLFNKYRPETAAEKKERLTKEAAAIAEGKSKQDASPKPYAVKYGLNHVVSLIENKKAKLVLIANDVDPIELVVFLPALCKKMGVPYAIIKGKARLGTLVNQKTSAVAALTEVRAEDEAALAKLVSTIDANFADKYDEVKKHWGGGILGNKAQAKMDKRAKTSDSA
# Pescadillo homolog = Pescadillo homolog (UniProt P53261); test: as above
# [12] = biological target: Proteasome-interacting protein CIC1 (UniProt P38779); test: as above
# Proteasome-interacting protein CIC1, sequence (P38779 whole entry): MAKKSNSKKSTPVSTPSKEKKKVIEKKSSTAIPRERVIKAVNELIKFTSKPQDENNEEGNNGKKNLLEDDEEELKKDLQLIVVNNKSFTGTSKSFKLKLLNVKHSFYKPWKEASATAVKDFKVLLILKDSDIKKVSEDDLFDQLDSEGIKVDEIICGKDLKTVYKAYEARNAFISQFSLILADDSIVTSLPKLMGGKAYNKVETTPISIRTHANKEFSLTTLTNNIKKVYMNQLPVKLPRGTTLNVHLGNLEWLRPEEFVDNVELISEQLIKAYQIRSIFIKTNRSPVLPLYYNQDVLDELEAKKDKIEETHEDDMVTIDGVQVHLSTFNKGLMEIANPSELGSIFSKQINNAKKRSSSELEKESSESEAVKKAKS
# [13] = biological target: Large ribosomal subunit protein uL13B (UniProt P26785); test: as above
# [14] = biological target: Large ribosomal subunit protein uL4A (UniProt P10664); test: as above
# [15] = biological target: Large ribosomal subunit protein uL4B (UniProt P49626); test: as above
# [16] = biological target: Mitochondrial import inner membrane translocase subunit TIM14 (UniProt Q07914); test: as above
# [17] = biological target: NET1-associated nuclear protein 1 (UniProt Q02931); test: cross-link between two proteins
# NET1-associated nuclear protein 1, sequence (Q02931 whole entry): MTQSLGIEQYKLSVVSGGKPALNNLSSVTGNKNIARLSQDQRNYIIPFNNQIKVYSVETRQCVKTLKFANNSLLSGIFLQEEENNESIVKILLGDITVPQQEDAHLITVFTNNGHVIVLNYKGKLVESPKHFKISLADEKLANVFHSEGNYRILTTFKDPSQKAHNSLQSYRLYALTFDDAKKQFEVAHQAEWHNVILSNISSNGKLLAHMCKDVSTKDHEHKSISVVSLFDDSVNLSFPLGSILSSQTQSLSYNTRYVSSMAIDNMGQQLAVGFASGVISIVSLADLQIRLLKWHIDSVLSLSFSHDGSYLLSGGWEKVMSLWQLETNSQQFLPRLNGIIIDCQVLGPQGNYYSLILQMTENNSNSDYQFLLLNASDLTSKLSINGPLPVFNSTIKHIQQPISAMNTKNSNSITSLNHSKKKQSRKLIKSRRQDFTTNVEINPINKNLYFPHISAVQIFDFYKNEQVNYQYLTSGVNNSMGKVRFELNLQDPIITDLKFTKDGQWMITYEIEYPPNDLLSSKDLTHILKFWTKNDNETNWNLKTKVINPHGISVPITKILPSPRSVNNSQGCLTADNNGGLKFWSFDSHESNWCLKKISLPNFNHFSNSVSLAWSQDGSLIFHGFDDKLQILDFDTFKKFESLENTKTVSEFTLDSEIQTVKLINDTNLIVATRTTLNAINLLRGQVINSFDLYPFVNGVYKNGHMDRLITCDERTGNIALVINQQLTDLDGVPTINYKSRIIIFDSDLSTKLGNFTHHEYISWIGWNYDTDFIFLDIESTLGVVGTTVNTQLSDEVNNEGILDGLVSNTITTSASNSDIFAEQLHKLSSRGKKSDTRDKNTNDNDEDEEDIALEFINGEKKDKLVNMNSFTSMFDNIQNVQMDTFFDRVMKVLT
# [18] = biological target: Nucleolar complex protein 14 (UniProt Q99207); test: cross-link between two proteins
# [19] = biological target: Ribosomal RNA-processing protein 12 (UniProt Q12754); test: cross-link between two proteins
# Nucleolar protein 56 = Nucleolar protein 56 (UniProt Q12460); test: cross-link between two proteins
# Nucleolar protein 58 = Nucleolar protein 58 (UniProt Q12499); test: cross-link between two proteins; cross-linking mass spectrometry
# Prohibitin-2 = Prohibitin-2 (UniProt P50085); test: as above
# [20] = biological target: Proteasome subunit alpha type-2 (UniProt P23639); test: as above
# Proteasome subunit alpha type-2, sequence (P23639 whole entry): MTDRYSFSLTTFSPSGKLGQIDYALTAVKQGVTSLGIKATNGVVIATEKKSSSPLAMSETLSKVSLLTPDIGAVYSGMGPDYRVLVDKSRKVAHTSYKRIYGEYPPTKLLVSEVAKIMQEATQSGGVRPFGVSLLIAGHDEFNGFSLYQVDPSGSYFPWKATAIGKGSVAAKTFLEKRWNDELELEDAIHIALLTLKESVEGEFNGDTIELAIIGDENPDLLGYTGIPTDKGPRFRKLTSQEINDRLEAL
# [21] = biological target: Proteasome subunit beta type-3 (UniProt P25451); test: as above
# Proteasome subunit beta type-3, sequence (P25451 whole entry): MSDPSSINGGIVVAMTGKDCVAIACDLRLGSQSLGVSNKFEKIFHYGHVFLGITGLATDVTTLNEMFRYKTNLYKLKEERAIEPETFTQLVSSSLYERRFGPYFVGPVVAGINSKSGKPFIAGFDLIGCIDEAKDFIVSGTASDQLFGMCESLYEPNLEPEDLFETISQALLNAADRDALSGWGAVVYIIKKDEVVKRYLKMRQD
# [22] = biological target: Proteasome subunit alpha type-3 (UniProt P23638); test: as above
# [23] = biological target: Proteasome subunit alpha type-6 (UniProt P40302); test: as above
# [24] = biological target: Protein transport protein SBH2 (UniProt P52871); test: as above
# [25] = biological target: Ribosome biogenesis protein BMS1 (UniProt Q08965); test: cross-link between two proteins
# [26] = biological target: Ribosome biogenesis protein MAK21 (UniProt Q12176); test: cross-link between two proteins; cross-linking mass spectrometry
# [27] = biological target: Ribosome biogenesis protein YTM1 (UniProt Q12024); test: as above
# Ribosome biogenesis protein YTM1, sequence (Q12024 whole entry): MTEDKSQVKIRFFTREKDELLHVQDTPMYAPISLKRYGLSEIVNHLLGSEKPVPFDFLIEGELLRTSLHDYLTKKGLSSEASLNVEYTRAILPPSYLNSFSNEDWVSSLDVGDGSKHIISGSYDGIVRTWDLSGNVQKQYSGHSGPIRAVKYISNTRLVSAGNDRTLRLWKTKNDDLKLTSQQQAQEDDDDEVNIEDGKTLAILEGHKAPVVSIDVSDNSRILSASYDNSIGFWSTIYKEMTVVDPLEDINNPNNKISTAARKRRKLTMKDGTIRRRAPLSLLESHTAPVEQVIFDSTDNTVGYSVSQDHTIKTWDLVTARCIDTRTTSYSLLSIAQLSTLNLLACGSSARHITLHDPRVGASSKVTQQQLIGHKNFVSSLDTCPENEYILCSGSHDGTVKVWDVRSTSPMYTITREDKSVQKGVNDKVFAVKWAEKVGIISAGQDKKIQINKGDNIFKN
# RuvB-like protein 2 = RuvB-like protein 2 (UniProt Q12464); test: as above
# [28] = biological target: Small ribosomal subunit protein RACK1 (UniProt P38011); test: as above
# [29] = biological target: Small ribosomal subunit protein uS10 (UniProt P38701); test: as above
# [30] = biological target: Small ribosomal subunit protein uS5 (UniProt P25443); test: as above
# Small ribosomal subunit protein uS5, sequence (P25443 whole entry): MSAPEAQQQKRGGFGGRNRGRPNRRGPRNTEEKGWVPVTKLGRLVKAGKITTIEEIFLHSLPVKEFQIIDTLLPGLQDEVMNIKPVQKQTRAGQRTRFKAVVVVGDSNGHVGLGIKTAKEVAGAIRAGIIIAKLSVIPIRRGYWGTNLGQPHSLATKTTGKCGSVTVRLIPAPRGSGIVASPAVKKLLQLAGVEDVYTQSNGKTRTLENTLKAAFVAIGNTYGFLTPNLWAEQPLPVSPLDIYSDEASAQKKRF
# [31] = biological target: Small ribosomal subunit protein eS12 (UniProt P48589); test: as above
# [32] = biological target: Small ribosomal subunit protein eS25A (UniProt Q3E792); test: as above
# [33] = biological target: Small ribosomal subunit protein eS28A (UniProt Q3E7X9); test: cross-link between two proteins
# Small ribosomal subunit protein eS28A, sequence (Q3E7X9 whole entry): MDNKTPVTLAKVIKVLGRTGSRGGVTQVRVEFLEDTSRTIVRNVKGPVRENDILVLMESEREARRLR
# [34] = biological target: Small ribosomal subunit protein uS11B (UniProt P39516); test: cross-link between two proteins; cross-linking mass spectrometry
# [35] = biological target: Small ribosomal subunit protein uS7 (UniProt P26783); test: as above
# [36] = biological target: Succinate--CoA ligase [ADP-forming] subunit alpha, mitochondrial (UniProt P53598); test: as above
# [37] = biological target: U3 small nucleolar RNA-associated protein 12 (UniProt Q12220); test: as above
# U3 small nucleolar RNA-associated protein 12, sequence (Q12220 whole entry): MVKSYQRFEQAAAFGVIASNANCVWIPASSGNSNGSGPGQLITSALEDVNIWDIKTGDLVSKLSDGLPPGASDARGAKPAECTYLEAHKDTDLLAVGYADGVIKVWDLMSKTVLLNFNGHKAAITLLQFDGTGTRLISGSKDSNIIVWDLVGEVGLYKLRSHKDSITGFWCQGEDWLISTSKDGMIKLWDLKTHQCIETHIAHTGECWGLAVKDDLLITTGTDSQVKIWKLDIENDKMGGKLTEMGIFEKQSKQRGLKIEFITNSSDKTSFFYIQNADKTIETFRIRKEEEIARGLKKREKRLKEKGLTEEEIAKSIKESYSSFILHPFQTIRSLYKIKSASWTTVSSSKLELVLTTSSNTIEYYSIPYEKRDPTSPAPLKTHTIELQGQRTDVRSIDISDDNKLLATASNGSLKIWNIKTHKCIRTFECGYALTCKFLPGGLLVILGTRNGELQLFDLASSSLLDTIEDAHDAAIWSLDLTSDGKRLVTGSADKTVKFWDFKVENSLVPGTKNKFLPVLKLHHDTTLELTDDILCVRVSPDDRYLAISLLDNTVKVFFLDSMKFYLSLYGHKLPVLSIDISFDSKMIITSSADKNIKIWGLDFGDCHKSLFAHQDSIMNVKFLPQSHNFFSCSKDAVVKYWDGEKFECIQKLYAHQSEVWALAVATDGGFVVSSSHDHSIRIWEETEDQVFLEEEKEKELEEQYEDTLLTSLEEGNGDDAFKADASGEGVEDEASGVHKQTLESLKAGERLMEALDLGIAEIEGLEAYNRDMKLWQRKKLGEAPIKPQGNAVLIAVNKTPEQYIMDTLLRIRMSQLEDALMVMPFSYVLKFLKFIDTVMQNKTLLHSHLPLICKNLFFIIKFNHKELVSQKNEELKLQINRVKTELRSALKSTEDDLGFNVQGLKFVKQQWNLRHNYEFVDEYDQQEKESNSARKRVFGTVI
# [38] = biological target: U3 small nucleolar RNA-associated protein 15 (UniProt Q04305); test: as above
# U3 small nucleolar RNA-associated protein 15, sequence (Q04305 whole entry): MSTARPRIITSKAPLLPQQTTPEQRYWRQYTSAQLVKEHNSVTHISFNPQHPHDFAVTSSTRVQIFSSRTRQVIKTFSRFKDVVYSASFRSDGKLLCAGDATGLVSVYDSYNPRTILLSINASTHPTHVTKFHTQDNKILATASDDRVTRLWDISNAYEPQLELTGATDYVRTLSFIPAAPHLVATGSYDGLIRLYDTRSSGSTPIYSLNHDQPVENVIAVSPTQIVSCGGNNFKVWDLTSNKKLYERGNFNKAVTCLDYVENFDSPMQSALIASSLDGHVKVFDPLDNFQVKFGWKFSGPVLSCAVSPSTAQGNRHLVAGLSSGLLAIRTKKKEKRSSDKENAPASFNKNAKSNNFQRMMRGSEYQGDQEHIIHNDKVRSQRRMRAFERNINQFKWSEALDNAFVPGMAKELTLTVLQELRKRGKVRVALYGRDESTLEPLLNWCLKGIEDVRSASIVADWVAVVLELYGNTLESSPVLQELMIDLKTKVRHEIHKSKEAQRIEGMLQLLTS
# [39] = biological target: U3 small nucleolar RNA-associated protein 16 (UniProt Q08492); test: cross-link between two proteins
# [40] = biological target: U3 small nucleolar RNA-associated protein 21 (UniProt Q06078); test: cross-link between two proteins
# [41] = biological target: U3 small nucleolar RNA-associated protein 22 (UniProt P53254); test: cross-link between two proteins
# [42] = biological target: U3 small nucleolar RNA-associated protein MPP10 (UniProt P47083); test: cross-link between two proteins
# [43] = biological target: Ubiquitin-like protein MDY2 (UniProt Q12285); test: cross-link between two proteins; cross-linking mass spectrometry
# [44] = biological target: rRNA-processing protein FCF2 (UniProt Q12035); test: cross-link between two proteins
# Heat shock protein SSA1, P10591, sequence (P10591 whole entry): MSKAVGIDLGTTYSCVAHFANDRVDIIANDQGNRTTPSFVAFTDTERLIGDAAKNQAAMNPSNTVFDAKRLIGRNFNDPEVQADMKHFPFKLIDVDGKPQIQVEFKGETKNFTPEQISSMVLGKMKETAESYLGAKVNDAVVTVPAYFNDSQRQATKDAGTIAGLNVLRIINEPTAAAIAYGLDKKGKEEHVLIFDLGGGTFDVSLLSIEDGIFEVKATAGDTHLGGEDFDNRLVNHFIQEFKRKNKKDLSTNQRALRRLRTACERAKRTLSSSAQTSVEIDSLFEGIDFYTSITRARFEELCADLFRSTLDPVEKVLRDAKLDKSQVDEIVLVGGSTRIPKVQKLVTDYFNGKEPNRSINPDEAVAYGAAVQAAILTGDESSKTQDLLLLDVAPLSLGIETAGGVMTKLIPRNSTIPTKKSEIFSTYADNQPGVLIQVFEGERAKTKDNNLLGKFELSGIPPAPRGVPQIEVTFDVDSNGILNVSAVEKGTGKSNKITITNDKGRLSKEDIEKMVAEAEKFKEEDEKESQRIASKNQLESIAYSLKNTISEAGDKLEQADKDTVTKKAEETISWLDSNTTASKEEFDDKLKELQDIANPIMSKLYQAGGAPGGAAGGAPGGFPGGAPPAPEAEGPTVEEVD
# Small ribosomal subunit protein eS28B, P0C0X0, sequence (P0C0X0 whole entry): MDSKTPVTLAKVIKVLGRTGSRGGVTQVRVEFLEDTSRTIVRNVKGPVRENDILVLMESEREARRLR
substance,measurement,setting,value
"Heat shock protein SSA1, P10591",listed as a hit,[1],yes
same,listed as a hit,[2],yes
"Isocitrate dehydrogenase [NAD] subunit 2, mitochondrial, P28241",listed as a hit,[3],yes
"Small ribosomal subunit protein uS15, P05756",listed as a hit,[4],yes
same,listed as a hit,[5],yes
"Large ribosomal subunit protein uL22A, P05740",listed as a hit,[6],yes
same,listed as a hit,[7],yes
same,listed as a hit,[8],yes
same,listed as a hit,Zuotin,yes
"Large ribosomal subunit protein eL22A, P05749",listed as a hit,[9],yes
"Large ribosomal subunit protein eL32, P38061",listed as a hit,[10],yes
"Large ribosomal subunit protein eL8A, P17076",listed as a hit,[11],yes
same,listed as a hit,Pescadillo homolog,yes
same,listed as a hit,[12],yes
"Large ribosomal subunit protein eL27A, P0C2H6",listed as a hit,[11],yes
"Large ribosomal subunit protein uL3, P14126",listed as a hit,[13],yes
"Large ribosomal subunit protein uL30A, P05737",listed as a hit,[14],yes
same,listed as a hit,[15],yes
"Mitochondrial import inner membrane translocase subunit TIM16, P42949",listed as a hit,[16],yes
"U3 small nucleolar RNA-associated protein 8, P53276",listed as a hit,[17],yes
"U3 small nucleolar RNA-associated protein 10, P42945",listed as a hit,[17],yes
"Essential nuclear protein 1, P38333",listed as a hit,[18],yes
same,listed as a hit,[19],yes
"rRNA 2'-O-methyltransferase fibrillarin, P15646",listed as a hit,Nucleolar protein 56,yes
same,listed as a hit,Nucleolar protein 58,yes
"Large ribosomal subunit protein eL8B, P29453",listed as a hit,Pescadillo homolog,yes
same,listed as a hit,[12],yes
"Prohibitin-1, P40961",listed as a hit,Prohibitin-2,yes
"Proteasome subunit alpha type-3, P23638",listed as a hit,[20],yes
same,listed as a hit,[21],yes
"Proteasome subunit alpha type-1, P21243",listed as a hit,[20],yes
"Proteasome subunit beta type-4, P22141",listed as a hit,[22],yes
same,listed as a hit,[21],yes
"Probable proteasome subunit alpha type-7, P21242",listed as a hit,[23],yes
"Sec sixty-one protein homolog, P38353",listed as a hit,[24],yes
"rRNA processing protein RCL1, Q08096",listed as a hit,[25],yes
"Nucleolar complex protein 2, P39744",listed as a hit,[26],yes
"rRNA biogenesis protein RRP5, Q05022",listed as a hit,[26],yes
"Ribosome biogenesis protein ERB1, Q04660",listed as a hit,[27],yes
"Pescadillo homolog, P53261",listed as a hit,[27],yes
"RuvB-like protein 1, Q03940",listed as a hit,RuvB-like protein 2,yes
"Small ribosomal subunit protein uS3, P05750",listed as a hit,[28],yes
same,listed as a hit,[29],yes
same,listed as a hit,[30],yes
"Ubiquitin-ribosomal protein eS31 fusion protein, P05759",listed as a hit,[31],yes
"Small ribosomal subunit protein uS7, P26783",listed as a hit,[32],yes
same,listed as a hit,[33],yes
"Small ribosomal subunit protein eS26A, P39938",listed as a hit,[33],yes
"Small ribosomal subunit protein eS1B, P23248",listed as a hit,[34],yes
"Small ribosomal subunit protein eS21A, P0C0V8",listed as a hit,[30],yes
"Small ribosomal subunit protein eS28B, P0C0X0",listed as a hit,[35],yes
"Succinate--CoA ligase [ADP-forming] subunit beta, mitochondrial, P53312",listed as a hit,[36],yes
"U3 small nucleolar RNA-associated protein 13, Q05946",listed as a hit,[37],yes
"U3 small nucleolar RNA-associated protein 21, Q06078",listed as a hit,[37],yes
"NET1-associated nuclear protein 1, Q02931",listed as a hit,[38],yes
"U3 small nucleolar RNA-associated protein 5, Q04177",listed as a hit,[38],yes
"Nucleolar complex protein 4, Q06512",listed as a hit,[39],yes
"Periodic tryptophan protein 2, P25635",listed as a hit,[40],yes
"Ribosomal RNA-processing protein 7, P25368",listed as a hit,[41],yes
"U3 small nucleolar ribonucleoprotein protein IMP3, P32899",listed as a hit,[42],yes
"Golgi to ER traffic protein 4, Q12125",listed as a hit,[43],yes
"U3 small nucleolar RNA-associated protein 6, Q02354",listed as a hit,[44],yes
